Ten molecules from PubChem BioAssay (NCI) can be followed below.

Test [1] is described as follows: NCI Yeast Anticancer Drug Screen. Data for the rad50 strain (AID 155).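 Also: 0% = growth of vehicle-only cultures of the same strain.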 Particulars: S. cerevisiae rad50 strain growth inhibition, active compounds read high. In short, it runs like this:
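Relative growth inhibition (compound vs vehicle) was measured in yeast with a defined repair-gene alteration.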

Test [2] is described as follows: NCI Yeast Anticancer Drug Screen. Data for the mec2-1 strain (AID 157). Conditions: S. cerevisiae mec2-1 strain, active compounds read high. In short, it runs like this:
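Readout is yeast growth inhibition, normalised to vehicle-treated controls, in the mec2-1 strain exposed to compound.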

The nature of test [3]: NCI Yeast Anticancer Drug Screen. Data for the sgs1 mgt1 strain (AID 161).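 Also: 0% = growth of cultures given vehicle only.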 Conditions: S. cerevisiae sgs1 mgt1 strain, active compounds read high. In short, it runs like this: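 Compounds are added to genetically altered yeast, and growth is compared with cultures given vehicle alone to give percent inhibition.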
A short description of test [4]: NCI Yeast Anticancer Drug Screen. Data for the cln2 rad14 strain (AID 165).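 Also: 0% = growth equal to vehicle treated cultures.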 Particulars: S. cerevisiae cln2 rad14 strain, active compounds read high. In outline:
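Relative to vehicle controls, growth inhibition of compound-treated cln2 rad14 yeast was recorded.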

Test [5] can be described thus: NCI Yeast Anticancer Drug Screen. Data for the bub3 strain (AID 167). Particulars: S. cerevisiae bub3 mutant strain, active compounds read high. In short, it runs like this:
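Screening used yeast with an engineered genetic alteration affecting cell cycle control. Compound-exposed cultures were compared with vehicle cultures, and reduced growth was taken as inhibition.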

Test [6] is described as follows: NCI Yeast Anticancer Drug Screen. Data for the mlh1 rad18 strain (AID 175). Particulars: S. cerevisiae mlh1 rad18 strain growth inhibition, active compounds read high. In short, it runs like this:
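Test agents were incubated with a yeast strain of defined genotype (DNA damage repair defect). Inhibition of growth was derived by comparison with vehicle-exposed cultures.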

The mark [7] stands for this setting: at 5.0 µM (retest, dose inferred, filed as 0.5).
[8] abbreviates: at 50.0 µM (retest, dose inferred, filed as 5.0).

Structures are written as SMILES. Compounds without any hit were thinned out: in the full panel of roughly 79,000, 15% have a hit. A number with no mark means an inactive call. Active and inactive are the calls of the source. Rule as the data show it: active = growth inhibition above about 70%; inactive = the rest.

Consider `NC(=S)N/N=C\c1nccc2c(C(F)(F)F)cccc12`, for which the growth inhibition in test [1] (setting [7]) was -4%; in test [1] (setting [8]), 96% (active); in test [1] (at 50.0 µM) it was 89% (active); in test [2] (setting [7]), 2%; in test [2] (setting [8]) it was 96% (active); in test [2] (at 50.0 µM) it was 91.4% (active). The growth inhibition was 6% in test [3] (setting [7]); 96% (active) in test [3] (setting [8]); 90.5% (active) in test [3] (at 50.0 µM); -10% in test [4] (setting [7]); 94% (active) in test [4] (setting [8]); 88.2% (active) in test [4] (at 50.0 µM). The growth inhibition was -5% in test [5] (setting [7]); 95% (active) in test [5] (setting [8]); 89.7% (active) in test [5] (at 50.0 µM); 7% in test [6] (setting [7]); 95% (active) in test [6] (setting [8]); 89.2% (active) in test [6] (at 50.0 µM).

Turning to `CCC(C)(O)Cc1ccc(Cl)cc1` (stereo not given), the growth inhibition is 4% in test [1] (setting [7]); -3% in test [1] (setting [8]); -14.7% in test [1] (at 50.0 µM); 1% in test [2] (setting [7]); -2% in test [2] (setting [8]); 41.9% in test [2] (at 50.0 µM). In addition, the growth inhibition is 0% in test [3] (setting [7]); -1% in test [3] (setting [8]); 1.65% in test [3] (at 50.0 µM); 3% in test [4] (setting [7]); -5% in test [4] (setting [8]); -39.8% in test [4] (at 50.0 µM). In addition, the growth inhibition was -6% in test [5] (setting [7]); -7% in test [5] (setting [8]); -23.3% in test [5] (at 50.0 µM); 3% in test [6] (setting [7]); -5% in test [6] (setting [8]); -6.8% in test [6] (at 50.0 µM).

`CN(C)c1ccc2cc3c(cc2c1)Oc1ccccc1N3.[Cl][Zn][Cl]`: the growth inhibition in test [1] (setting [7]) is 36%; in test [1] (setting [8]), 90% (active); in test [1] (at 50.0 µM) it was 84.2% (active); in test [2] (setting [7]) it was 38%; in test [2] (setting [8]) it was 95% (active); in test [2] (at 50.0 µM) it was 85% (active). The growth inhibition is 37% in test [3] (setting [7]); 94% (active) in test [3] (setting [8]); 87.8% (active) in test [3] (at 50.0 µM); 29% in test [4] (setting [7]); 94% (active) in test [4] (setting [8]); 83.9% (active) in test [4] (at 50.0 µM). Moreover, the growth inhibition is 48% in test [5] (setting [7]); 95% (active) in test [5] (setting [8]); 83.8% (active) in test [5] (at 50.0 µM); 42% in test [6] (setting [7]); 91% (active) in test [6] (setting [8]); 83.3% (active) in test [6] (at 50.0 µM).

Consider `CC(CSc1n[nH]c(=S)s1)c1ccccc1` (stereo not given), for which the growth inhibition was 7% in test [1] (setting [7]); 93% (active) in test [1] (setting [8]); 97.1% (active) in test [1] (at 50.0 µM); 11% in test [2] (setting [7]); 96% (active) in test [2] (setting [8]); 95.8% (active) in test [2] (at 50.0 µM). Further, the growth inhibition in test [3] (setting [7]) was 14%; in test [3] (setting [8]), 96% (active); in test [3] (at 50.0 µM), 95.8% (active); in test [4] (setting [7]), 1%; in test [4] (setting [8]), 93% (active); in test [4] (at 50.0 µM), 95.2% (active). Further, the growth inhibition is 23% in test [5] (setting [7]); 94% (active) in test [5] (setting [8]); 96.3% (active) in test [5] (at 50.0 µM); 12% in test [6] (setting [7]); 94% (active) in test [6] (setting [8]); 95.1% (active) in test [6] (at 50.0 µM).

With `Clc1ccc(Cc2nc3ccccc3s2)cc1`, the growth inhibition was -5% in test [1] (setting [7]); 99% (active) in test [1] (setting [8]); 99.2% (active) in test [1] (at 50.0 µM); 33% in test [2] (setting [7]); 99% (active) in test [2] (setting [8]); 99.5% (active) in test [2] (at 50.0 µM). For the same molecule, the growth inhibition in test [3] (setting [7]) was 47%; in test [3] (setting [8]) it was 99% (active); in test [3] (at 50.0 µM), 99.5% (active); in test [4] (setting [7]), 16%; in test [4] (setting [8]) it was 99% (active); in test [4] (at 50.0 µM) it was 97.3% (active). Moreover, the growth inhibition in test [5] (setting [7]) was 38%; in test [5] (setting [8]), 99% (active); in test [5] (at 50.0 µM), 99% (active); in test [6] (setting [7]), 29%; in test [6] (setting [8]) it was 99% (active); in test [6] (at 50.0 µM) it was 99.3% (active).

Turning to `Nc1ccc(Oc2ccccc2)c(Cl)c1`, the growth inhibition in test [1] (setting [7]) is 10%; in test [1] (setting [8]) it was 91% (active); in test [1] (at 50.0 µM), 97.6% (active); in test [2] (setting [7]) it was -15%; in test [2] (setting [8]), 30%; in test [2] (at 50.0 µM), 92.5% (active). Besides, the growth inhibition in test [3] (setting [7]) is 4%; in test [3] (setting [8]), 61%; in test [3] (at 50.0 µM) it was 97.6% (active); in test [4] (setting [7]) it was 3%; in test [4] (setting [8]), 60%; in test [4] (at 50.0 µM), 93.5% (active). In addition, the growth inhibition in test [5] (setting [7]) was 69%; in test [5] (setting [8]), 52%; in test [5] (at 50.0 µM), 90.5% (active); in test [6] (setting [7]) it was 7%; in test [6] (setting [8]) it was 72% (active); in test [6] (at 50.0 µM), 98% (active).

Regarding `COc1ccc2c(c1OC)OCC(CN(C)C)C2=O` (stereo not given), the growth inhibition in test [1] (setting [7]) was -20%; in test [1] (setting [8]), 98% (active); in test [1] (at 50.0 µM) it was 97% (active); in test [2] (setting [7]), 2%; in test [2] (setting [8]) it was 99% (active); in test [2] (at 50.0 µM), 99.3% (active). Also, the growth inhibition is 23% in test [3] (setting [7]); 98% (active) in test [3] (setting [8]); 99% (active) in test [3] (at 50.0 µM); 5% in test [4] (setting [7]); 99% (active) in test [4] (setting [8]); 96.3% (active) in test [4] (at 50.0 µM). Also, the growth inhibition in test [5] (setting [7]) is 1%; in test [5] (setting [8]), 99% (active); in test [5] (at 50.0 µM), 93.9% (active); in test [6] (setting [7]) it was -4%; in test [6] (setting [8]), 98% (active); in test [6] (at 50.0 µM) it was 99.2% (active).

For the molecule `COc1cc(/C=C/C(=O)CC(=O)/C=C/c2ccc(O)c(OC)c2)ccc1O`, the growth inhibition in test [1] (setting [7]) was 55%; in test [1] (setting [8]) it was 95% (active); in test [1] (at 50.0 µM) it was 83.8% (active); in test [2] (setting [7]), 74% (active); in test [2] (setting [8]) it was 93% (active); in test [2] (at 50.0 µM), 87.1% (active). For the same molecule, the growth inhibition in test [3] (setting [7]) is 20%; in test [3] (setting [8]), 89% (active); in test [3] (at 50.0 µM), 88% (active); in test [4] (setting [7]), 15%; in test [4] (setting [8]), 88% (active); in test [4] (at 50.0 µM), 84.3% (active). The growth inhibition in test [5] (setting [7]) is 27%; in test [5] (setting [8]), 80% (active); in test [5] (at 50.0 µM) it was 83.7% (active); in test [6] (setting [7]), 55%; in test [6] (setting [8]) it was 91% (active); in test [6] (at 50.0 µM) it was 85.5% (active).

In the case of `Oc1ccc(Nc2ccc3ccccc3c2)cc1`, the growth inhibition was 9% in test [1] (setting [7]); 97% (active) in test [1] (setting [8]); 97.5% (active) in test [1] (at 50.0 µM); -5% in test [2] (setting [7]); 98% (active) in test [2] (setting [8]); 98.5% (active) in test [2] (at 50.0 µM). The growth inhibition in test [3] (setting [7]) was 3%; in test [3] (setting [8]), 98% (active); in test [3] (at 50.0 µM), 88.9% (active); in test [4] (setting [7]) it was -5%; in test [4] (setting [8]) it was 98% (active); in test [4] (at 50.0 µM), 97.5% (active). The growth inhibition in test [5] (setting [7]) is -5%; in test [5] (setting [8]), 96% (active); in test [5] (at 50.0 µM), 98% (active); in test [6] (setting [7]), -1%; in test [6] (setting [8]), 98% (active); in test [6] (at 50.0 µM), 97.6% (active).

In the case of `Cc1c(O)ccc(SC#N)c1C`, the growth inhibition in test [1] (setting [7]) is -7%; in test [1] (setting [8]), 82% (active); in test [1] (at 50.0 µM) it was 88.5% (active); in test [2] (setting [7]), 2%; in test [2] (setting [8]), 74% (active); in test [2] (at 50.0 µM), 83.8% (active). Further, the growth inhibition in test [3] (setting [7]) is 7%; in test [3] (setting [8]) it was 75% (active); in test [3] (at 50.0 µM), 86.7% (active); in test [4] (setting [7]) it was 29%; in test [4] (setting [8]), 85% (active); in test [4] (at 50.0 µM), 84% (active). The growth inhibition in test [5] (setting [7]) is -3%; in test [5] (setting [8]), 84% (active); in test [5] (at 50.0 µM), 87.5% (active); in test [6] (setting [7]), -1%; in test [6] (setting [8]), 87% (active); in test [6] (at 50.0 µM), 88.5% (active).
